Test results as given in PubChem BioAssay AID1508600 (Functional Genomics Laboratory (NCATS/FGL), 2020).
Out of some 53,000 sequences screened, about 3,700 (7%) were called active.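 How the source made its calls: active means gene knockdowns whose robust z-score for IL-1 alpha signal is at least 2 or at most -2, so actives lie on both sides; inactive means the rest.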 Only a selection was taken, and actives are over-represented in it overall.

Test: Components of the Cytosolic LPS Sensing Pathway: Gene Identification via Genome-wide siRNA Screen;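 further: robust z of the log signal after scaling to non-targeting control siRNA wells of the plate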
Details: RAW264.7 macrophages, IL-1a HTRF, actives lie on both sides, screened at 100 nM (by protocol), cells primed 5 h with Pam3CSK4 first
How it was run: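 RAW264.7 mouse macrophages reverse-transfected with single siRNAs (100 nM final) for 48h, primed with Pam3CSK4 for 5 hours, then transfected with LipidA for 24 hour. Supernatant IL-1a read by HTRF; values normalized to negative-control median, log-transformed robust z-scores.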

z-score, active:
CCUGUGGAUCCAUUUGUUCTT against Tex15 -2.25
GGUGCAGUUGAACUUCUACTT against Dnajc1 2.26
GGAGAAGUUUAGUGAAGAATT against Rmdn2 -2.48
GAUGGUGUCUAGUGAGAGCTT against Oxct2b -2.01
GCUUUUGGACUGAAUCUCATT against 2210016L21Rik 2.78
GCCCUAGGAGGAACUGAGUTT against Olfr458 -2.54
GGAGCAGUUACAGGAAAUCTT against Cdr2 -2.11
GUCAGAUCUCAGAAUCAUGTT against Ercc6l2 -2.27
GGACUAGCAGUAAUAAAAGTT against Zdhhc9 -2.37
GGGUGGAGAACCAAGUUUUTT against Tmed6 3.21
GCAAGAAGCCUGCCAAUAUTT against Etd 2.05
AACCAUUCAGGAGAAAGCCTT against Lce1a1 -3.05
GGCCCUCUGAGAUUAAUGUTT against Nfkbid 2.58
GGACUGAUGGAUCCUUCCATT against Krtcap3 -2.12
CCUUAUUUGUCCAUAAAAGTT against Pkdrej 2.43
GGAUCCUAAUGAGGACAUUTT against Jchain 2.75
CCAUUUCUCACCAGUGAUCTT against Gm5535 -2.61
GGUUGAUCUAAUGAUUGUGTT against Ccdc34 2.5
GGCUCACAGGACCUAUUUCTT against Col6a6 -3.15
GGCCUGCGUUCAGAAGAGUTT against Wrn 3.46
GGAAAUACGGCAGAACCCUTT against Kcnk9 -2.54
GGAUAUGCUCUCUUGGCUCTT against Ctsk -2.07
GGUUUAAUGUUAUAUACGGTT against Olfr606 2.43
CCAUAAACUAUGAGUUUUGTT against Elovl7 2.4

z-score, inactive:
GGUGUCCGUAAAUGGAGUGTT against A430033K04Rik 0.809
GCAUCAAUUCCCAAACCUUTT against Selenov -0.0263
GCCAAACUUACGUUUUUGATT against Trak2 0.81
GGGAAUUCUAUUCAACACUTT against Rps6ka5 -0.478
GGGCGAACAGGACAAUUAUTT against Med22 -0.421
GCUGGUGUGUAACAUCAAUTT against Fut8 0.246
GGCGGAGGAAGAGUUCAACTT against Atp6v1e2 -0.393
GCACUUCAAUCCAGUGUCUTT against Pdgfd -1.27
GGAUGAGGAGGAUACAAAGTT against Eif3c 0.228
GGCAAUGAUGAGACCUAGUTT against Mybbp1a 0.0956
GGUCGUGAUAAACAUAUCATT against Cep85 -1.1
GGACAGACCACACUUCAUGTT against Foxp3 -0.494
GGGAGCAUCAAACAACAAUTT against Tbr1 0.742
GGAUGAAUGGAAUUUACUGTT against Fbh1 0.406
GGAGGUUGAGGCUUCUAAGTT against Pacsin3 1.2
GGGAAAGGAUUUUUACAUUTT against Ctdsp1 1.83
GGAUCUUCUACACAGUAAATT against Ppp2r3d -0.0431
GGCUGUCCGUACCUAUAAATT against Cpb1 -1.26
GGGUAGGAGGAAAGUGUUCTT against Olfr1093 1.55
GGUUUGUUGUUGUUUUUGGTT against Vezt 0.44
CCGAGUAAGUUUAACUAAGTT against Lrrc39 -0.501
GGAAGAUUUCACAUCUCAGTT against Pdia5 -0.528
CCUGCAUUAUUUAUGAAAGTT against Mfap3l -0.449
GGGAUAUUCAAAAUACUAGTT against Hells 0.653
GCACUCUGCCUGAAAUACCTT against Nlrp1a -0.376
CGAAAACAGUACGAUGCUUTT against Dnajb11 1.03
GCAGAUAUUUUUGUAAGCATT against Csmd1 -0.644
GGCAACUUUAUACACAAACTT against Vmn1r13 -0.283
GCUGCCGUUUAAAUAUAUGTT against D10Wsu102e 0.31
GGCUGUUUGGCUUGUUUAATT against Golga7 1.82
GCUGAUGGACAAAUUCCACTT against Rapgef1 0.505
GGGCAAAGACAGUAUUCAATT against B530045E10Rik 0.4
GGUAAAGCCUUUCAGGAAGTT against Tmem80 -0.946
GGAUCUUACUAUCACCAGCTT against Foxf1 1.99
GCCUGGAAUGCAGAAUCGATT against Vwa2 -0.0276
GGAUAACUAUAUUCCAGUGTT against Rhobtb3 0.885
GGAUGUGGGUGGAUAUCAUTT against Sit1 0.145
CCAGACUCCUCUUAGAAGGTT against Ankrd34c 0.73
GCCUACGUGAAAUCUCACATT against Mycl 0.147
GGCACUCCUCUUUGUUUUCTT against Olfr414 -1.82
CCGAAGCUUUAUCUUCUAUTT against Pkd2 -0.719
CGGAUAUCCACAAAUAUCGTT against Atp1b3 0.508
GUUUGUCUAGCUUCAGAUGTT against Rims4 1.78
GUCCUCUUCUGGUUCUCAGTT against Vmn1r52 0.246
CCAAAUCGCUUCACAUAAUTT against Atp6v1g2 -1.1
GGAUCUUAUUAUUUGAUCCTT against Mettl15 -0.671
GGACUAUGCAGUUUUAUUGTT against Chrac1 -0.201
CCGUGGCGUAUGUGAUCAATT against Map3k5 -0.249
AGACUGGGUUGUGAAGAUATT against 4930563M21Rik -1.68
GGCCUUCAGUCAAGCAUCATT against Myom1 0.906
GCUCUCUAUAGGAUAAUGGTT against Vwa5b2 -1.86
CCCGGACCUUGAAUAAGCATT against Piwil4 -1.06
CCGACCAUCUGUGGAAAUATT against Samd5 0.227
GAUAUCACGGUCAUCUGUCTT against Pde6h -0.19
CCCUGCUGGUUGGUAAUCATT against F830005K03Rik 0.548
GUCUUUGGAAAUCUACUCATT against Olfr1189 -1.21
GCUAUUGGGACUUAGAACATT against Slc26a9 0.191
GCUGUUCUAUCAGACCUUUTT against Cyp2b10 -0.236
GGAAUUCCUCUGUAUGAAATT against Pgr -0.824
GGCUUCGUAGCUUUACAAATT against Abca6 -0.846
GGACUGUACAGUGGCAUUATT against Cd70 -1.69
GGACCUACAUAACAAGCUUTT against Thnsl2 1.83
GGAAGAGGGCAAAAAUGGCTT against Sgms2 -0.441
GGAAUUUCAUGGCAAGGGUTT against Fmc1 0.652
GGAGCAUCCUGGCAAACAGTT against Slc51b -1.32
GGCCCACAGUUUGUGACUGTT against Larp7 -1.1
GGCAGCAAGUUUUUUAAUCTT against Cap1 0.464
GGCAAAGAUAAUAAAGCUATT against Xpo1 -0.967
CCGGAGCUUUAUUGACACGTT against Rbm19 1.15
GGCCCUAUUAGAGAUAAAATT against Robo3 -1.2
GGAGGUGAAAGGCAAAACUTT against Poldip2 -0.122
CCCAAAAUACAUCAUCAAUTT against Psmc2 -0.444
GCGUGAGAGAUACCGCCAUTT against Gnai2 -0.847
GGCUCUGCCAUUUUCCCUUTT against F12 -1.24
GGGAGAUGAUUAGUUCAUUTT against Mad1l1 0.654
GCUGUGUCACUACUUCGAUTT against Rpp40 1.32
GCCAUUCUAGGAACUCUGATT against Thrap3 -1.3
CCAGCUUGUUACUAAGUAATT against Mgat3 -0.227
GGUUCAUCUUUCAAAUCUATT against Kpna4 -0.676
GCAUCAUCGUGGGAAACCUTT against Olfr1284 0.331
GCCUGCACUGUUGAACUAGTT against Tomm40l -1.09
GGAUUUUGCCUAAAAUACATT against Sephs1 0.179
GGAUGAAAGUUGUAUGUAUTT against Ctsk -0.606
GGAAACCAUUGAAGAUGUUTT against Psmd13 -1.2
